Assay results as given in PubChem BioAssay (EPA / NIEHS).
Values joined by “and” are separate entries in the source; they are usually repeats but may differ in a detail not shown here. Equal values may be shown once. Inconclusive results are not listed. Some structures have more than one record in an assay (separate samples or runs), and their calls can disagree. Active and inactive are the calls of the source. Rule for the calls, unless noted: active = hit-call score of the fitted dose curve at least 0.9, where 1 is the maximum; inactive = score below 0.9.

Key:
[1] = read-out: Signal transducer and activator of transcription 3 (Homo sapiens) (UniProt P40763); test: LTEA_HepaRG_STAT3: Life Technologies and Expression Analysis (LTEA) Assay for Signal transducer and activator of transcription (STAT3) using HepaRG (AID 2283529); settings: mRNA level, 48 h; actives raise or lower the signal
Method in brief: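 In this transcriptional endpoint, HepaRG cultures receive test chemicals at up to 100 uM for 48 h, tested in duplicate. STAT3 mRNA is normalized to ACTB, GAPDH and POLR2A.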

[2] = read-out: solute carrier (SLCO1B1), SLCO1B1 (gene 10599); test: LTEA_HepaRG_SLCO1B1: Life Technologies and Expression Analysis (LTEA) Assay for solute carrier (SLCO1B1) using HepaRG (AID 2283530); settings: mRNA level, 48 h; actives raise or lower the signal
Method in brief: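 Gain or loss of SLCO1B1 mRNA is fitted against the 0.5% DMSO vehicle in human HepaRG liver cells treated 48 h at up to 100 uM in half-log steps. Expression comes from qRT-PCR normalized to endogenous controls.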

[3] = read-out: Transforming Growth Factor (TGFA), TGFA (gene 7039); test: LTEA_HepaRG_TGFA: Life Technologies and Expression Analysis (LTEA) Assay for Transforming Growth Factor (TGFA) using HepaRG (AID 2283532); settings: mRNA level, 48 h; actives raise or lower the signal
Method in brief: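 Gene expression of TGFA was quantified by qRT-PCR after human HepaRG cells were treated for 48 h with test chemicals (eight concentrations, highest 100 uM, 0.5% DMSO). Activity in either direction was fitted relative to DMSO.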

TIMP1, TIMP1 (gene 7076) = test: LTEA_HepaRG_TIMP1: Life Technologies and Expression Analysis (LTEA) Assay for TIMP1 using HepaRG (AID 2283534); settings: mRNA level, 48 h; actives raise or lower the signal
Method in brief: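 We dosed human liver HepaRG cultures for 48 hours with up to 100 uM test chemical and measured TIMP1 expression by qRT-PCR. Activity in either direction is fitted relative to the 0.5% DMSO vehicle.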

[4] = read-out: Tumor necrosis factor receptor 1 (TNFRSF1A), TNFRSF1A (gene 7132); test: LTEA_HepaRG_TNFRSF1A: Life Technologies and Expression Analysis (LTEA) Assay for Tumor necrosis factor receptor 1 (TNFRSF1A) using HepaRG (AID 2283535); settings: mRNA level, 48 h; actives raise or lower the signal
Method in brief: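 Expression of TNFRSF1A in human HepaRG liver cells was measured by qRT-PCR 48 h after chemical dosing (maximum 100 uM). Bidirectional curve fitting used 0.5% DMSO as baseline.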

[5] = read-out: Thyroid Hormone Responsive (THRSP), THRSP (gene 7069); test: LTEA_HepaRG_THRSP: Life Technologies and Expression Analysis (LTEA) Assay for Thyroid Hormone Responsive (THRSP) using HepaRG (AID 2283536); settings: mRNA level, 48 h; actives raise or lower the signal
Method in brief: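 Cell model: human HepaRG, approx. 100,000 cells/well, 0.5% DMSO vehicle. Exposure lasts 48 h; phenobarbital 1 mM serves as induction positive control. Gene expression is measured by qRT-PCR against three endogenous control genes.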

[6] = read-out: UDP glucuronosyltransferase (UGT1A1), UGT1A1 (gene 54658); test: LTEA_HepaRG_UGT1A1: Life Technologies and Expression Analysis (LTEA) Assay for UDP glucuronosyltransferase (UGT1A1) using HepaRG (AID 2283538); settings: mRNA level, 48 h; actives raise or lower the signal
Method in brief: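 UGT1A1 transcript level, measured by qRT-PCR with three housekeeping genes for normalization, after 48 h treatment of human HepaRG cells (0.5% DMSO, duplicates, up to 100 uM, half-log steps, 8 points). Curves fit both directions against DMSO baseline.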

[7] = read-out: X-box binding protein 1 (XBP1), XBP1 (gene 7494); test: LTEA_HepaRG_XBP1: Life Technologies and Expression Analysis (LTEA) Assay for X-box binding protein 1 (XBP1) using HepaRG (AID 2283540); settings: mRNA level, 48 h; actives raise or lower the signal
Method in brief: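 Human HepaRG monolayers receive test chemical for 48 h across an eight-point half-log series starting at 100 uM. XBP1 mRNA gain or loss is scored against DMSO by qRT-PCR.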

[8] = LTEA_HepaRG_LDH_cytotoxicity: Cytotoxicity Assessment in the Life Technologies and Expression Analysis (LTEA) Assay (AID 2283563; active = hit-call score of the fitted dose curve at least 0.9, where 1 is the maximum;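 for AC50: LDH activity released into spent culture medium as a marker of cell death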)
Method in brief: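 Human HepaRG hepatic cells are treated with test chemicals for 48 h at up to 100 uM in 0.5% DMSO. Cytotoxicity is scored from medium LDH against the vehicle control.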

[9] = ATG_XTT_Cytotoxicity: Cytotoxicity Assessment in the Attagene TRANS-FACTORIAL HepG2 Assay (AID 2283584; active = hit-call score of the fitted dose curve at least 0.9, where 1 is the maximum)
Method in brief: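 Transfect HepG2 with GAL4-UAS reporter units, dose compound, incubate 24 h, then measure viable cell number by XTT. Fit concentration response against DMSO baseline.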

[10] = target: Cellular tumor antigen p53 (Homo sapiens) (UniProt P04637); test: TOX21_p53_BLA_p2_ratio: Tox21 HCT-116 p53 Agonism Beta-lactamase Assay, Ratio, Phase 2 (AID 2283592; active = hit-call score of the fitted dose curve at least 0.9, where 1 is the maximum)
Method in brief: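 Cleaved-to-uncleaved substrate ratio (460 vs 530 nm) measured in HCT116 cells with an inducible beta-lactamase reporter linked to p53 activity. Compounds incubated 16 h at 37C before 2 h room-temperature CCF4-AM loading.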

[11] = target: Cellular tumor antigen p53 (Homo sapiens) (UniProt P04637); test: TOX21_p53_BLA_p3_ratio: Tox21 HCT-116 p53 Agonism Beta-lactamase Assay, Ratio, Phase 3 (AID 2283596; active = hit-call score of the fitted dose curve at least 0.9, where 1 is the maximum)
Method in brief: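 Cells were seeded at 4000/well, rested 5 h at 37C, then dosed with DMSO compound solutions (217-fold dilution) for 16 h. CCF4-AM substrate was loaded for 2 h at room temperature, and the 460/530 nm emission ratio was fitted for gain of signal versus DMSO.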

[12] = TOX21_p53_BLA_p4_viability: Viability Assessment in the Tox21 HCT-116 p53 Agonism Beta-lactamase Assay, Phase 4 (AID 2283597; active = hit-call score of the fitted dose curve at least 0.9, where 1 is the maximum;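 note: hits lower the luminescence signal meaning cytotoxicity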)
Method in brief: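 Viability is taken as cellular ATP: after 16 h compound exposure of HCT116 cells and a 2 h room-temperature CCF4-AM substrate step, CellTiter-Glo reagent is added and luminescence is measured 30 min later.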

[13] = read-out: Transforming Growth Factor (TGFB1), TGFB1 (gene 7040); test: LTEA_HepaRG_TGFB1: Life Technologies and Expression Analysis (LTEA) Assay for Transforming Growth Factor (TGFB1) Transporter using HepaRG (AID 2283533); settings: mRNA level, 48 h; actives raise or lower the signal
Method in brief: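 Expression change of TGFB1 in human HepaRG cells is measured after a 48 h chemical exposure, up to 100 uM in 0.5% DMSO vehicle. Curves are fitted in both directions relative to the DMSO baseline.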

[14] = read-out: Cellular tumor antigen p53 (Homo sapiens) (UniProt P04637); test: LTEA_HepaRG_TP53: Life Technologies and Expression Analysis (LTEA) Assay for Tumor Protein P53 (TP53) using HepaRG (AID 2283537); settings: mRNA level, 48 h; actives raise or lower the signal
Method in brief: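 Differentiated HepaRG cells in serum-free induction medium exposed 48 h in duplicate to 8 half-log concentrations, top 100 uM, 0.5% DMSO. TP53 mRNA by TaqMan qRT-PCR (Fluidigm), normalized to ACTB, GAPDH, POLR2A; fitted bidirectionally versus DMSO.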

[15] = read-out: UDP glucuronosyltransferase (UGT1A6), UGT1A6 (gene 54578); test: LTEA_HepaRG_UGT1A6: Life Technologies and Expression Analysis (LTEA) Assay for UDP glucuronosyltransferase (UGT1A6) using HepaRG (AID 2283539); settings: mRNA level, 48 h; actives raise or lower the signal
Method in brief: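 Endpoint is UGT1A6 transcript induction or loss in a human liver cell line, quantified by TaqMan qRT-PCR 48 h after dosing. Concentrations ran from 100 uM downward in half-log steps in 0.5% DMSO; activity was fitted in both directions versus vehicle.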

[16] = read-out: sulfotransferase 2A1 (SULT2A1), SULT2A1 (gene 6822); test: LTEA_HepaRG_SULT2A1: Life Technologies and Expression Analysis (LTEA) Assay for sulfotransferase 2A1 (SULT2A1) using HepaRG (AID 2283531); settings: mRNA level, 48 h; actives raise or lower the signal
Method in brief: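 Cells were plated and cultured 48 h, switched to serum-free induction medium, then dosed in duplicate for 48 h (8 concentrations, max 100 uM). RNA was isolated and SULT2A1 expression measured by qRT-PCR; gain or loss of signal fitted relative to DMSO.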

[17] = TOX21_p53_BLA_p2_viability: Viability Assessment in the Tox21 HCT-116 p53 Agonism Beta-lactamase Assay, Phase 2 (AID 2283591; active = hit-call score of the fitted dose curve at least 0.9, where 1 is the maximum;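 note: compound exposure lasted 16 h at 37 °C; actives lower the ATP signal meaning cytotoxicity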)
Method in brief: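 HCT-116 p53-bla cells (4000/well) rested 5 h at 37C, then received compounds in DMSO (217-fold dilution) for 16 h at 37C, 5% CO2. After the CCF4 read, CellTiter-Glo was added; ATP luminescence was read after 30 min at room temperature.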

[18] = TOX21_p53_BLA_p3_viability: Viability Assessment in the Tox21 HCT-116 p53 Agonism Beta-lactamase Assay, Phase 3 (AID 2283593; active = hit-call score of the fitted dose curve at least 0.9, where 1 is the maximum;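 note: cells exposed to compound for 16 h before reading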)
Method in brief: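 HCT-116 cells (4000/well) rested 5 h at 37C, then got DMSO compounds by pin tool (217-fold dilution) for 16 h at 37C, 5% CO2. After the bla read, CellTiter-Glo was added and luminescence read at 30 min, room temperature.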

Measured: AC50

Chain of Signal transducer and activator of transcription 3 (Homo sapiens) (P40763 whole entry, looked up): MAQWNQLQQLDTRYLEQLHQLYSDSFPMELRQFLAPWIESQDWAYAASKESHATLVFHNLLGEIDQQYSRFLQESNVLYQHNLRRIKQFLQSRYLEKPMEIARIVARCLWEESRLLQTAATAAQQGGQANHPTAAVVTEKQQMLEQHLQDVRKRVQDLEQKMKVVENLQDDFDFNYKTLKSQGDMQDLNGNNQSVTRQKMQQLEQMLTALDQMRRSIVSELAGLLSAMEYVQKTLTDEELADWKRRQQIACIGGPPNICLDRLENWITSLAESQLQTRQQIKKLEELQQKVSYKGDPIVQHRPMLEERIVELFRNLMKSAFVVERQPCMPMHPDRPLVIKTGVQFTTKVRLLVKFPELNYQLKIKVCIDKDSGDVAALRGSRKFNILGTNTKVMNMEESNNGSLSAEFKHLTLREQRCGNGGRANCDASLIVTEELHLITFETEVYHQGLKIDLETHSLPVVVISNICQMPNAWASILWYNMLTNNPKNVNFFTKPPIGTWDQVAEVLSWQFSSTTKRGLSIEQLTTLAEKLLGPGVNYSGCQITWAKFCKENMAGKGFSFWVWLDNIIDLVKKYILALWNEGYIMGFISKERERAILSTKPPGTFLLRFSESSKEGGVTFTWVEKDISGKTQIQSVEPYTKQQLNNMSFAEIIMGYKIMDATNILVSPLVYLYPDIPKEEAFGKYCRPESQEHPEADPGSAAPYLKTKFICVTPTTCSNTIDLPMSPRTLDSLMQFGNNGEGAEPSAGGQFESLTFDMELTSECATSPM
Chain of Cellular tumor antigen p53 (Homo sapiens) (P04637 whole entry, looked up): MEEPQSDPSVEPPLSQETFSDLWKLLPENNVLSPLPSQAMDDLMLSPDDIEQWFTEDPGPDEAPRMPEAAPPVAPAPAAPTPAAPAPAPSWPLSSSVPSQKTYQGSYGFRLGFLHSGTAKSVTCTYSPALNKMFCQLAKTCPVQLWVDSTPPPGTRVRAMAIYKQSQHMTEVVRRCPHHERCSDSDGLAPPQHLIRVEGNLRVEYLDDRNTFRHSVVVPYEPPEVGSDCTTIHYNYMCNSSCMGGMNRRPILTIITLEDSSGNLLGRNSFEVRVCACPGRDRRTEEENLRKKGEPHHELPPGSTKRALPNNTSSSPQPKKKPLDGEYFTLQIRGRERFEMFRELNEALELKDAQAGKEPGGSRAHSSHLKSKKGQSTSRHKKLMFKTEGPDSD

O=C(OCCCCCOC(=O)c1ccccc1)c1ccccc1
inactive: TIMP1, TIMP1 (gene 7076) | [5] | [8] | [9] | [10] | [11] | [12]
active: [1] 7.25 µM | [2] 1.29 µM | [3] 1.28 µM | [4] 1.99 µM | [6] 1.07 µM | [7] 0.761 µM

Cc1cc(NC(=O)C(=O)O)cc(C)c1Oc1ccc(O)c2c1CCC2
active: [2] 50 µM
not listed: [9] | [10] | [12] | [16] | [17] | [18]
inactive: all other assays above

CCNc1cccc(C)c1
not listed: [13] | [15] | [18]
inactive: all other assays above

CNCc1cc(F)ccc1Oc1ccc(Cl)c(Cl)c1
active: [2] 82.6 µM | [16] 84.2 µM | [6] 82.8 µM | [8] 81.7 µM
not listed: [9] | [13] | [15] | [17]
inactive: all other assays above

Cc1nc(C)nc(N2C[C@@H](C)N(c3ccnc([C@@H](C)O)n3)[C@@H](C)C2)n1
not listed: [9] | [11] | [12] | [14] | [16] | [18]
inactive: all other assays above

O=[N+]([O-])C(CO)(CO)CO
not listed: [9] | [10] | [11] | [16]
inactive: all other assays above

Cc1nc(-c2ccc3c(c2)CCN(CCC2CCC(NC(=O)/C=C/c4ccc(F)cc4)CC2)CC3)no1 (stereo not drawn)
not listed: [13] | [14] | [16] | [18]
inactive: all other assays above

Cc1ccc(Cl)cc1
not listed: [5] | [10] | [13] | [14] | [16] | [18]
inactive: all other assays above

C[C@]12C=CC(=O)C=C1CC[C@@H]1[C@@H]2C(=O)C[C@@]2(C)[C@H]1CC[C@]2(O)C(=O)CO
active: [6] 50 µM
not listed: [10] | [11] | [13] | [14] | [15] | [16] | [18]
inactive: all other assays above

COc1cc(/C=C/C(=O)CC(=O)/C=C/c2ccc(O)c(OC)c2)ccc1O
inactive: [9] | [17] | [12]
active: [17] 82.2 µM and 34.1 µM | [11] 13.6 µM and 35.3 µM and 6.9 µM | [12] 88.4 µM and 23 µM

CC(=O)Oc1ccccc1C(=O)O
not listed: [5] | [9] | [10] | [15] | [16]
inactive: all other assays above

NC(=O)Cn1c(=O)cc(CCN2CCN(c3nccc4sccc34)CC2)c2ccc(F)cc21
active: [13] 39.1 µM | [5] 50 µM | [6] 12.6 µM | [15] 34.6 µM | [7] 77 µM
not listed: [9] | [11] | [14] | [16] | [17]
inactive: all other assays above

CC(C)(C)c1cc(O)c(C(C)(C)C)cc1O
inactive: [1] | [3] | [7] | [17]
active: [2] 79.1 µM | TIMP1, TIMP1 (gene 7076) 50 µM | [4] 78.3 µM | [5] 78.9 µM | [14] 86.7 µM | [6] 89.2 µM | [15] 91.3 µM | [8] 73.5 µM | [11] 71.6 µM | [12] 69 µM
